By inhibition is commonly meant the change of the read-out against control, counted positive when it falls.

The source of these data is ChEMBL document CHEMBL1961873, “Compounds: GSK PKIS; Assays: Nanosyn kinase panel” (2012).

Assay [1] has as its target T1, Serine/threonine-protein kinase D2 (Homo sapiens) (UniProt Q9BZL6).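 Note: mean value of PRKD2 inhibition, from the GSK PKIS screening panel.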
T1 sequence (whole entry): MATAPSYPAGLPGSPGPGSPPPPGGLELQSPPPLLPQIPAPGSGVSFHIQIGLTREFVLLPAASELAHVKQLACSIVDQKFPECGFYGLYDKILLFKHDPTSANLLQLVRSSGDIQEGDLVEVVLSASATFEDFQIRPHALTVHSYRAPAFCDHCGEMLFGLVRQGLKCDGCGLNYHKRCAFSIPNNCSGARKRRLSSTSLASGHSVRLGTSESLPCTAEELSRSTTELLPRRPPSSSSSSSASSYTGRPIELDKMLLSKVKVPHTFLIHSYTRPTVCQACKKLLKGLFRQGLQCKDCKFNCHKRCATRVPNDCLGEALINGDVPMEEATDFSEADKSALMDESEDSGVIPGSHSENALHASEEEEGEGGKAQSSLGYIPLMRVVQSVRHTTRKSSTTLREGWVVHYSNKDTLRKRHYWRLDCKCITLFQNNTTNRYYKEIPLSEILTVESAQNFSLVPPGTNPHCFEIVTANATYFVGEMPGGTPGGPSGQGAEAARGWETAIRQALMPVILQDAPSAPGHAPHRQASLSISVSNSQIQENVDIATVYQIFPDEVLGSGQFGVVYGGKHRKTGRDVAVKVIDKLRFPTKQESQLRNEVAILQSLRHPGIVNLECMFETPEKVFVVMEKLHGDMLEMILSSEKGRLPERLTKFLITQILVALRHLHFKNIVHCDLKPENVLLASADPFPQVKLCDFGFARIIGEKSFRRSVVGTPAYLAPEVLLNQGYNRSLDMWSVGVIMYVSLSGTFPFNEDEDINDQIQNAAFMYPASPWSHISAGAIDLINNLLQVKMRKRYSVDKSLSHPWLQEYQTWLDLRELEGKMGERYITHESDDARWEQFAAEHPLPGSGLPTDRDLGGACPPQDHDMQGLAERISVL
The note with it: at 1 µM.

Assay [2] deals with T2, Serine/threonine-protein kinase D3 (Homo sapiens) (UniProt O94806).
T2 sequence (whole entry): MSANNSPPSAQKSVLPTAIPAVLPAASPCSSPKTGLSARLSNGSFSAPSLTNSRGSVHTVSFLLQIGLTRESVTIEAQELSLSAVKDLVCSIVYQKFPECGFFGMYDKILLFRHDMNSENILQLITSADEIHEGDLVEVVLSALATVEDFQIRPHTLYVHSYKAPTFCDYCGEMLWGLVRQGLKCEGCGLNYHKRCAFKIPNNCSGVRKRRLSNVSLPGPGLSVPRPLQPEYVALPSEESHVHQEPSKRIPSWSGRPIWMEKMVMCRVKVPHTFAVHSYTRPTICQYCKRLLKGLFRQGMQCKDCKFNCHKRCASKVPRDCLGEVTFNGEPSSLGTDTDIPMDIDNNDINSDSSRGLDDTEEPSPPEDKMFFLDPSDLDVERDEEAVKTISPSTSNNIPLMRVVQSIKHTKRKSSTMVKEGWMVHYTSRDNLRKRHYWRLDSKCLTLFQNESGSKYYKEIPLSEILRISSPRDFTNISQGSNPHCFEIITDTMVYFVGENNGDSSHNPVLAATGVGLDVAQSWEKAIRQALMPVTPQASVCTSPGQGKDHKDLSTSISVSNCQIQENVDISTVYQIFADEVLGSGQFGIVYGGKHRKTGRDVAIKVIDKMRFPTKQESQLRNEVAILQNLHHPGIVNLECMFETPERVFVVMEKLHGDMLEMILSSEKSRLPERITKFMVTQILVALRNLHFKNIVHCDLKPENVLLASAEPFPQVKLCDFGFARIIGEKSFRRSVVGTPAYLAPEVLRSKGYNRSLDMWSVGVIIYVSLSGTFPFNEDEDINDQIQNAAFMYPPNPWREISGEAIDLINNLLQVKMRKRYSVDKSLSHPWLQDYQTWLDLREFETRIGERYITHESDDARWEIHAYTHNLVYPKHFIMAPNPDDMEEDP
The note with it: at 0.1 µM.

The target in assay [3] is T2, Serine/threonine-protein kinase D3 (Homo sapiens). The settings on record: at 1 µM.
Assay [4] concerns the target T3, cGMP-dependent protein kinase 1 (Homo sapiens) (UniProt Q13976).
T3 sequence (whole entry): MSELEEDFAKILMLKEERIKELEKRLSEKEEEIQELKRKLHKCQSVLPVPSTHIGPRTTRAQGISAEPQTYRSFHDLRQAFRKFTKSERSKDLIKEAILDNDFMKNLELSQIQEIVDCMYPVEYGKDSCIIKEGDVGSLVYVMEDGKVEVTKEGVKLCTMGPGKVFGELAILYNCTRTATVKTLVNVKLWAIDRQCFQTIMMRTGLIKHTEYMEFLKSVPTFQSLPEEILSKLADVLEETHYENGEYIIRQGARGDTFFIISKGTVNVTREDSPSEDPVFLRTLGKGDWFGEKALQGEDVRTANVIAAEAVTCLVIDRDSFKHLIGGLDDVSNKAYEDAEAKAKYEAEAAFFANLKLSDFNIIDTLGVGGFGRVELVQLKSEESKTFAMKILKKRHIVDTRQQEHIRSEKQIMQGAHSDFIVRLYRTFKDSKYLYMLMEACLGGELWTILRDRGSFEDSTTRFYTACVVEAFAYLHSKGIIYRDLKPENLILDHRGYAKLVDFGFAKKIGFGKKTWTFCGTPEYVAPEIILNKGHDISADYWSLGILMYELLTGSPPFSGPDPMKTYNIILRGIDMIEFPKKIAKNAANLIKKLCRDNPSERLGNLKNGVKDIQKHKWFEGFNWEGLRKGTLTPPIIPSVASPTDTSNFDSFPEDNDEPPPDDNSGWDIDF
The settings on record: at 0.1 µM.

The target of assay [5] is T3, cGMP-dependent protein kinase 1 (Homo sapiens). The settings on record: at 1 µM.
Assay [6] deals with T4, cGMP-dependent protein kinase 2 (Homo sapiens) (UniProt Q13237).
T4 sequence (whole entry): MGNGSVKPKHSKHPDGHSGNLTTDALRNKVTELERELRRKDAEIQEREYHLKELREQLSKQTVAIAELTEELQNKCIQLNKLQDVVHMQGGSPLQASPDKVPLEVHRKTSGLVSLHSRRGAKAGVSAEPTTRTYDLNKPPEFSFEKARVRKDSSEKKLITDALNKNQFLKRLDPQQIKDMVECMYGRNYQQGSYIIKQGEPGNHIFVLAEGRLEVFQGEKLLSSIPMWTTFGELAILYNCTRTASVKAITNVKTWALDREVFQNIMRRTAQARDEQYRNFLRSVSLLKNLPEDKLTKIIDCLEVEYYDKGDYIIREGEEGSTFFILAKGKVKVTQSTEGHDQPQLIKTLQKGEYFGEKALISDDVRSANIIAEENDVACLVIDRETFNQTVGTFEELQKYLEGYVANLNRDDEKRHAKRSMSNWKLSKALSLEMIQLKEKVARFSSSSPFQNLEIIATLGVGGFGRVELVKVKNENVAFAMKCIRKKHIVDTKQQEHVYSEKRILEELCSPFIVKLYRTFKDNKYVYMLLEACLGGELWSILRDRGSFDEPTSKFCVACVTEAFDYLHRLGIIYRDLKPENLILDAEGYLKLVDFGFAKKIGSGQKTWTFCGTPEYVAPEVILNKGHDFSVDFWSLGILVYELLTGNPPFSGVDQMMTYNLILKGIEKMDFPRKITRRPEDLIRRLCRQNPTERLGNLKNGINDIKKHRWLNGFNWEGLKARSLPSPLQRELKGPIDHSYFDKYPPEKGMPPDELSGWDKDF
The settings on record: at 0.1 µM.

Assay [7] addresses T4, cGMP-dependent protein kinase 2 (Homo sapiens). The note with it: at 1 µM.
The target of assay [8] is T5, cAMP-dependent protein kinase catalytic subunit PRKX (Homo sapiens) (UniProt P51817).
T5 sequence (whole entry): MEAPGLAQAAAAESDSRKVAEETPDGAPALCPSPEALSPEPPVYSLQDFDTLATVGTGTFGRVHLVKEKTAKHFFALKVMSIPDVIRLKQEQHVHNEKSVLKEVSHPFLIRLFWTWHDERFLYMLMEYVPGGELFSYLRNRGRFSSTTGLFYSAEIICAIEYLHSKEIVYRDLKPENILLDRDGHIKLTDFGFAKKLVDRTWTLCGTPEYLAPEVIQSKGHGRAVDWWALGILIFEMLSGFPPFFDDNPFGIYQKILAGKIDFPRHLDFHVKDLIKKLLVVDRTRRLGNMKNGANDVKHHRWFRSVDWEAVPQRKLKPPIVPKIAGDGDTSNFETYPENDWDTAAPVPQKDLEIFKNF
The note with it: at 0.1 µM.

Assay [9] deals with T5, cAMP-dependent protein kinase catalytic subunit PRKX (Homo sapiens). The settings on record: at 1 µM.
Assay [10] deals with Rho-associated protein kinase 1 (Homo sapiens) (UniProt Q13464). The note with it: at 0.1 µM.
Sequence of Rho-associated protein kinase 1 (Homo sapiens) (Q13464 2-1354 limits assumed): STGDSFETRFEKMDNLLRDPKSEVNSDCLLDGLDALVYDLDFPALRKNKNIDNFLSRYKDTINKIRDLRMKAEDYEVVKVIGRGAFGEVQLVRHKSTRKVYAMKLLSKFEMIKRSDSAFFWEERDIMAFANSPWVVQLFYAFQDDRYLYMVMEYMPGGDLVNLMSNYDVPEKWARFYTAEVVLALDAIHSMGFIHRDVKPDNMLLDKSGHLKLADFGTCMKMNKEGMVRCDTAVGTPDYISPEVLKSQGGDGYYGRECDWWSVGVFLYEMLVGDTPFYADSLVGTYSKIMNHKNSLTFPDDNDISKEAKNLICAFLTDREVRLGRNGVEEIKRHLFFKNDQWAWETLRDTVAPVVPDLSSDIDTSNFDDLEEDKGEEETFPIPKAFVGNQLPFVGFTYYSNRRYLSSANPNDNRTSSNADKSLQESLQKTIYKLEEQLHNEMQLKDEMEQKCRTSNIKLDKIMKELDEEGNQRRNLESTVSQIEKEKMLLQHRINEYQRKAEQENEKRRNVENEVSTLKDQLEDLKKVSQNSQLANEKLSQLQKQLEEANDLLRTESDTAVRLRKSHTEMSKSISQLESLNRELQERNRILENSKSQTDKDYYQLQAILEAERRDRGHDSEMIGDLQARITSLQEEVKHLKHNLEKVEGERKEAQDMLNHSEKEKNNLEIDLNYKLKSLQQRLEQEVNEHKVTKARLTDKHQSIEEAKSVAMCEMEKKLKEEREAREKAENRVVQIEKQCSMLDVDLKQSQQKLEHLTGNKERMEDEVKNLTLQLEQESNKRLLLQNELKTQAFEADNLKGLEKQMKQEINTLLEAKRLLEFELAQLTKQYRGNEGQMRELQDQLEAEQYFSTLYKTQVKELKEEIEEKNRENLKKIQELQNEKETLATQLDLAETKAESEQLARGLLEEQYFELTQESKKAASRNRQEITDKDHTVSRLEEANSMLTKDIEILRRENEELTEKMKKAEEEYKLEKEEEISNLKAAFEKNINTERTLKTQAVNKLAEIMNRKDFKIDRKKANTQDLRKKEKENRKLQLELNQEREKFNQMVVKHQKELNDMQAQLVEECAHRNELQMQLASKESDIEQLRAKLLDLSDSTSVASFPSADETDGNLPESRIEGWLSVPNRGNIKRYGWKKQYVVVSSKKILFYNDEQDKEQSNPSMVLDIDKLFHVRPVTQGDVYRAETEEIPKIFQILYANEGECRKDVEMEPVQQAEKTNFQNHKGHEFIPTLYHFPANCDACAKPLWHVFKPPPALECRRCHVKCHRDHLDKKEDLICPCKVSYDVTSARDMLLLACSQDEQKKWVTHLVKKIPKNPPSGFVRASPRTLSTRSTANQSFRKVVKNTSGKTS
Assay [11] has the same target. The settings on record: at 1 µM.
Assay [12] concerns the target Rho-associated protein kinase 2 (Homo sapiens) (UniProt O75116). The note with it: at 0.1 µM.
The target is the same in assay [13]. The settings on record: at 1 µM.
Assay [14] deals with Ribosomal protein S6 kinase alpha-1 (Homo sapiens) (UniProt Q15418). The note with it: at 0.1 µM.
Assay [15] shares this target. The settings on record: at 1 µM.
Assay [16] deals with Ribosomal protein S6 kinase alpha-3 (Homo sapiens) (UniProt P51812). The settings on record: at 0.1 µM.
Sequence of Ribosomal protein S6 kinase alpha-3 (Homo sapiens) (P51812 whole entry): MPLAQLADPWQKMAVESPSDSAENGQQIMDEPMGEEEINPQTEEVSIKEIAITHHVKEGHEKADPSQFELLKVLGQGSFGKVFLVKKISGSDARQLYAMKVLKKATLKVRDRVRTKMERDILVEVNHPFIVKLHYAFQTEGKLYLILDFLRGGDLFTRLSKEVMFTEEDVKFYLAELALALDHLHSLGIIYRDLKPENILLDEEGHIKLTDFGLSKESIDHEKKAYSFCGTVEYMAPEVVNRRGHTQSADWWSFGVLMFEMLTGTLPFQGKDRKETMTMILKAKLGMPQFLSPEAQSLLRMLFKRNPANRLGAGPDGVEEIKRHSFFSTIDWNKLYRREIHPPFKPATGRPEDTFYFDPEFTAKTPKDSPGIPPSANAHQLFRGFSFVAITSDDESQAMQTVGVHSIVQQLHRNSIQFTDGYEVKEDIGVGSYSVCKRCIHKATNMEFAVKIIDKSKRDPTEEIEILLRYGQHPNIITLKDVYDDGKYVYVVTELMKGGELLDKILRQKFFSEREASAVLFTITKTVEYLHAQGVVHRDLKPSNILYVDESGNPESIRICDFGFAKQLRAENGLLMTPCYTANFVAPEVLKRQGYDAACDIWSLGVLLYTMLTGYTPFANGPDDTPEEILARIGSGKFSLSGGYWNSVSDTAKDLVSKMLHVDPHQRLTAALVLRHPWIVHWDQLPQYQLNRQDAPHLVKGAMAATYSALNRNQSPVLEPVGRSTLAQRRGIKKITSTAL
For assay [17] the target is unchanged. The note with it: at 1 µM.
Assay [18] has as its target Ribosomal protein S6 kinase alpha-2 (Homo sapiens) (UniProt Q15349). The settings on record: at 0.1 µM.
For assay [19] the target is unchanged. The settings on record: at 1 µM.
In assay [20] the target is Ribosomal protein S6 kinase alpha-6 (Homo sapiens) (UniProt Q9UK32). The settings on record: at 0.1 µM.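 Note: reported value is the mean inhibition of RSK4, from the GSK PKIS kinase inhibitor screen.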
Sequence of Ribosomal protein S6 kinase alpha-6 (Homo sapiens) (Q9UK32 whole entry): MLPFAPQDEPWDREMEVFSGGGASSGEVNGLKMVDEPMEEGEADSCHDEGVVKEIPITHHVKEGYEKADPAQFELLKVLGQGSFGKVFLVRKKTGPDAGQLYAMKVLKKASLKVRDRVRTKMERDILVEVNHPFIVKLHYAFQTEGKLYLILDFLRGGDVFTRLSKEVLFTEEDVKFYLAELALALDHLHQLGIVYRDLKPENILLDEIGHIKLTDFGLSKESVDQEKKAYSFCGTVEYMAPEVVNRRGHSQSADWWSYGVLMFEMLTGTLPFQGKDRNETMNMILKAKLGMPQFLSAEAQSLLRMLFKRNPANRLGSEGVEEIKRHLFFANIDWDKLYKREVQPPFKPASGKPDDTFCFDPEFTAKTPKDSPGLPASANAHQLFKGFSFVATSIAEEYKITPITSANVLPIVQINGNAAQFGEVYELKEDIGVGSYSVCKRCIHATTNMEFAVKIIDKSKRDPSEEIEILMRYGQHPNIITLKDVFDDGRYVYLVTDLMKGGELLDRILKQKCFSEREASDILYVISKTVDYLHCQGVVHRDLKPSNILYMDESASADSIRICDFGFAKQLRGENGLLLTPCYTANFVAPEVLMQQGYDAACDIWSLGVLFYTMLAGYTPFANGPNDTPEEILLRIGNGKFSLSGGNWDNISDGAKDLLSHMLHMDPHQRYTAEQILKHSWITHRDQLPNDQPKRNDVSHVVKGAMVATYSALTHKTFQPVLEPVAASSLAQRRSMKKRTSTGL

Sequence of Ribosomal protein S6 kinase alpha-2 (Homo sapiens) (Q15349 whole entry): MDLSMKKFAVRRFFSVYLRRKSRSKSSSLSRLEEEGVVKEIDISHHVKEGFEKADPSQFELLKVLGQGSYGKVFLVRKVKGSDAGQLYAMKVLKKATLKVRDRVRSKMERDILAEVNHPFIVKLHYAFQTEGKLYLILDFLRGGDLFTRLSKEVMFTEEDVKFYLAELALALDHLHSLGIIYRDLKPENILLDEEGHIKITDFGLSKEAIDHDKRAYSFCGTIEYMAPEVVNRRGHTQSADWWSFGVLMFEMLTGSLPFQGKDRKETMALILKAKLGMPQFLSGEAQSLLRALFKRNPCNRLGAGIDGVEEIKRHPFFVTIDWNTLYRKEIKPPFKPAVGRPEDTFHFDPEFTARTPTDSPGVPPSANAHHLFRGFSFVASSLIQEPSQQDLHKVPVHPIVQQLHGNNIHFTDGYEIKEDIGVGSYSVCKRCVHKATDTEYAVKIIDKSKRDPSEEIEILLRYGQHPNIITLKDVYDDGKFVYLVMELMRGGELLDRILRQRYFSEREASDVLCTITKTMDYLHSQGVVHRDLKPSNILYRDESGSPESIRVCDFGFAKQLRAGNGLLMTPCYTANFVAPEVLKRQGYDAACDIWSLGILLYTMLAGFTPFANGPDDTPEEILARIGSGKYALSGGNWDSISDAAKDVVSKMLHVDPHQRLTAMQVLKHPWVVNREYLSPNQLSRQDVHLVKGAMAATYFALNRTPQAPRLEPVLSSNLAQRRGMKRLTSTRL
Sequence of Rho-associated protein kinase 2 (Homo sapiens) (O75116 whole entry, looked up): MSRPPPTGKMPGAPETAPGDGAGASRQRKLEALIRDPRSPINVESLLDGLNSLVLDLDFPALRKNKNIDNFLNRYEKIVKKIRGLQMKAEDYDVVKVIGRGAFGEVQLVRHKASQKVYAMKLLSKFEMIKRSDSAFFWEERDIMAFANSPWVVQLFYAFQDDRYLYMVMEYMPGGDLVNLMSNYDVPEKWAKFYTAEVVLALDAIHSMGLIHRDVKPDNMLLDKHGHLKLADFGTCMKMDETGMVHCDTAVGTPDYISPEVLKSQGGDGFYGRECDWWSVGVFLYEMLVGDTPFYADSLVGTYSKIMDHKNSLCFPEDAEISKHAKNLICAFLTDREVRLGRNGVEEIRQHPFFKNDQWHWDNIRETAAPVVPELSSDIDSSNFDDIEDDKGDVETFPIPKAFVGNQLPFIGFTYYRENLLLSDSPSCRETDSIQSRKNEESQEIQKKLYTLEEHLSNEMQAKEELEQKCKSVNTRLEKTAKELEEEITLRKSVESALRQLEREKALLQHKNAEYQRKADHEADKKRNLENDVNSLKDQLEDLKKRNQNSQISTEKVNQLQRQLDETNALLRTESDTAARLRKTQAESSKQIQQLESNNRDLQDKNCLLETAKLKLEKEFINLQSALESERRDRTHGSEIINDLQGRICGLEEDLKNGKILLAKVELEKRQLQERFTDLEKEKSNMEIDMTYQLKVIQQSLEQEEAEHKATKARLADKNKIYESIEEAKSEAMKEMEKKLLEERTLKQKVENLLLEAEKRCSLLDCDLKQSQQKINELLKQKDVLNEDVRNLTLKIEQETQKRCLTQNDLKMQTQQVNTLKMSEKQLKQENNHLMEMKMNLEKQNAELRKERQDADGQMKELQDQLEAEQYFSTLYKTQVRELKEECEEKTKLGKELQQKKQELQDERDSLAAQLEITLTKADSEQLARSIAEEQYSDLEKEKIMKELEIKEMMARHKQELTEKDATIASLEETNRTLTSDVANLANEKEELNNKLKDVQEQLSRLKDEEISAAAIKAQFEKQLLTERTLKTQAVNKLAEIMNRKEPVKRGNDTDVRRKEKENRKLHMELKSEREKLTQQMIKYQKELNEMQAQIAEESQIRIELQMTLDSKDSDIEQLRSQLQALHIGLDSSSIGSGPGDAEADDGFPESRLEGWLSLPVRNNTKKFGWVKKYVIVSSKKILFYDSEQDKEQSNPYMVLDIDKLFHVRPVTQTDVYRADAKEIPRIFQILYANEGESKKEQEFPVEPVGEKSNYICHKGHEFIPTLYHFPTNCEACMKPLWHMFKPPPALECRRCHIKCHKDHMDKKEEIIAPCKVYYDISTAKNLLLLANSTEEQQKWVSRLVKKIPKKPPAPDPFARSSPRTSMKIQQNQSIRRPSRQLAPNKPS

Regarding `COc1cccc(-n2nc(C)c3c(N/N=C(\C)c4ccncc4)ncnc32)c1`, the inhibition is -1.17% in [1]; -0.64% in [2]; 0.59% in assay [3]; 0.03% in [4]; 0.55% in assay [5]; 0.35% in assay [6]. Further, the inhibition is -0.19% in assay [7]; -0.2% in assay [8]; -1.17% in assay [9]; -1.53% in assay [10]; -1.87% in [11]; -0.57% in assay [12]. The inhibition in assay [13] was -1.33%; in assay [14], -1.25%; in assay [15], -0.11%; in assay [16] it was 0.34%; in assay [17], 1.55%; in assay [18], 1.45%. Also, the inhibition in [19] was 0.23%; in [20] it was -0.47%.
Take `CC(C)c1ccc2c(c1)NC(=O)/C2=N/Nc1ccc(S(N)(=O)=O)cc1`: the inhibition in assay [1] was -0.41%; in assay [2], -0.27%; in assay [3], -0.32%; in [4] it was -1.53%; in [5], 1.06%; in [6], -0.39%. Besides, the inhibition in assay [7] was -0.18%; in [8], 0.2%; in assay [9] it was -0.32%; in assay [10], -1.01%; in assay [11] it was -1.28%; in assay [12] it was -1.58%. The inhibition in [13] is -0.82%; in [14] it was 0.52%; in assay [15], 0.63%; in [16], -0.56%; in assay [17], 2.05%; in assay [18], 1%. Moreover, the inhibition is 2.15% in assay [19] and -0.83% in assay [20].
Consider `CCn1c(-c2nonc2N)nc2ccc(F)cc21`, for which the inhibition is 5.33% in [1]; 6.8% in assay [2]; 6.49% in assay [3]; 3.97% in assay [4]; 14.5% in assay [5]; 8.14% in [6]. Further, the inhibition in [7] was determined as 41.4%; in [8], 3.36%; in assay [9], 6.51%; in assay [10], 2.21%; in assay [11] it was 9.21%; in assay [12] it was 5.67%. Also, the inhibition in [13] came to 19%; in assay [14], 4.37%; in assay [15] it was 21%; in [16] it was 2.79%; in [17], 9.91%; in assay [18], 2.93%. The inhibition was found to be 14% in assay [19] and 1.56% in assay [20].
Take `Cc1nc(-c2ccccc2)n2nc(NCCCN3CCOCC3)ncc12`: the inhibition is 2.01% in assay [1]; 1.88% in [2]; 2.23% in assay [3]; 1.36% in assay [4]; 3.22% in [5]; 1.49% in assay [6]. Also, the inhibition came out at 3.07% in assay [7]; 2.28% in [8]; 1.01% in assay [9]; 0.46% in assay [10]; 0.26% in assay [11]; 2.1% in [12]. Further, the inhibition in assay [13] amounted to 0.91%; in assay [14], 1.44%; in [15], 5.36%; in [16] it was 2.6%; in assay [17] it was 7.74%; in assay [18], 3.24%. Further, the inhibition in assay [19] turned out to be 7.6%; in assay [20], 2.39%.
